# Assay outcomes from PubChem BioAssay.
# Shown are actives, neighbours in structure and some others; about 1.7% of the full set was active somewhere.
# HUVEC tox TNFa: toxic to HUVEC cells under TNF alpha stimulation. HUVEC TNFalpha-stimulated, Hoechst cell count, imaging. cell count reduction, % at 2 µM. actives 0.17% (n = 93,000). AID 848;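 active = cell count reduction exceeding the screen mean by over 5 SD, scaled to untreated wells per plate, cut at about 78% in these data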;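 also: cells counted after 24 h of TNF alpha exposure following the 1 h pretreatment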
# HUVEC tox IL1B: toxic to HUVEC cells under IL-1B stimulation; AID 845; actives 0.41% (n = 94,000); HUVEC cell count loss, Hoechst imaging, IL-1B stimulated; cell count reduction, % at 2 µM;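 active = cell count reduction more than 3 SD above the screen-wide mean, cut at about 70% in these data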
# E-sel TNF inh: blocks E-selectin expression induced by TNF alpha; HUVEC TNFa-induced E-selectin immunofluorescence, high content; inhibition, % at 2 µM; actives 0.71% (n = 120,000);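 active = inhibition above the batch mean plus 3 SD, and confirmed as a hit on visual image review, cut at about 43% in these data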
# IL1B NFkB pot: enhances IL-1B driven NFkB nuclear translocation; HUVEC IL-1B NFkB p65 nuclear translocation imaging; activation, % at 2 µM; actives 0.3% (n = 94,000);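 active = activation above 40%, about the mean plus 3 SD, also judged a hit on visual image review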;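 also: percent activation is computed from the nuclear over cytoplasmic p65 intensity ratio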
# VCAM1 TNFa inh: reduces TNF alpha induced VCAM1 expression in HUVEC; HUVEC TNFa-induced VCAM-1 immunofluorescence, high-content imaging; inhibition, % at 2 µM; actives 0.48% (n = 95,000); AID 802;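 active = inhibition above the batch mean plus 3 SD, with images confirmed as a hit by eye, cut at about 37% in these data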
# NFkB transloc inh: blocks IL-1B driven NFkB nuclear translocation in HUVEC cells. HUVEC IL-1B NFkB p65 nuclear translocation imaging. inhibition, % at 2 µM. actives 0.43% (n = 94,000). AID 796;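 active = inhibition above about 30% together with a positive call from visual inspection of the well image, limit read from the data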;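 also: nuclear over cytoplasmic p65 intensity ratio measured by imaging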
# A number is an active result; 0 = inactive; - = not tested or not shown.
SMILES,HUVEC tox TNFa,HUVEC tox IL1B,E-sel TNF inh,IL1B NFkB pot,VCAM1 TNFa inh,NFkB transloc inh
Cc1ccc2nc(N3CCN(C(=O)c4cccs4)CC3)c(C#N)cc2c1,-,-,0,-,-,-
CCCCCOc1ccc(C2C(C(C)=O)=C(C)Nc3ncnn32)cc1OC (stereo unspecified),0,0,0,0,0,0
CCN(CC)CCCN(Cc1cc2cc3c(cc2[nH]c1=O)OCCO3)C(=O)Nc1ccc(F)cc1,0,0,0,0,0,0
CCn1c2ccccc2c2cc(NC(=O)c3cc(OC)c(OC)c(OC)c3)ccc21,0,0,0,0,95.3,0
O=C(Cn1c(=O)n(CCCCC(=O)NC2CCCC2)c(=O)c2ccccc21)NCCC1=CCCCC1,0,0,-,0,0,40
NC(=O)CN1CCN(c2nc(-c3ccc(F)cc3)cs2)CC1,0,0,0,0,0,0
Cc1nnc(SCC(=O)N(C)c2ccccc2)n1Cc1ccccc1,-,-,89,-,-,-
Cc1cc2cc(C=C(C#N)C#N)c(Cl)nc2cc1C,-,-,58.0,-,-,-
COc1cc(C2C(C(=O)c3ccco3)=C(O)C(=O)N2CCc2ccccc2)ccc1O (stereo unspecified),-,-,0,-,-,-
Cc1cc(C)cc(OCc2nnc(SCC(=O)N3CCN(c4ccccc4)CC3)o2)c1,-,0,0,0,100,0
Cc1cc(C)nc(SCC(=O)NC2=NC(=O)C(C)S2)n1 (stereo unspecified),0,78,0,0,0,0
COc1ccc(C(=O)CN2C(=O)NC3(CCCCC3)C2=O)cc1OC,-,-,0,-,-,-
CSC(=NC#N)N1CCN(c2ccc(Cl)cc2)CC1,0,0,0,0,0,0
O=C1NC2CCCCC2NC1CC(=O)N1CCN(c2ccccc2)CC1 (stereo unspecified),0,0,0,0,0,0
Cc1nnc(SCC(=O)c2ccccc2)n1Cc1ccccc1,-,-,0,-,-,-
Cn1c(C(=O)NCCN2CCOCC2)cc2sccc21,88,0,-,0,0,0
O=C(C1CC1)N1CCc2cc(Br)cc(S(=O)(=O)NCCCN3CCCC3)c21,-,-,66,-,-,-
NC(=O)COC(=O)CCCc1c[nH]c2ccccc12,79,0,-,0,94,0
CCc1ccc(N2CC(C(=O)OCC(=O)NC3CCS(=O)(=O)C3)CC2=O)cc1 (stereo unspecified),-,92,0,0,0,0
CC(=O)N1CCN(S(=O)(=O)c2ccc(S(=O)(=O)NCC(C)C)cc2)CC1,0,0,0,0,0,0
CCCn1nnc(NC(=O)c2cccc(OCC(C)C)c2)n1,-,-,93,-,-,-
COc1ccc(Nc2nc(C)cc(C)c2C#N)cc1OC,0,0,59.3,0,0,0
Cc1cccc(NC(=O)CSc2nnc([C@@H](N)Cc3ccccc3)o2)c1C,0,-,0,-,0,-
Cc1ccc(Cl)c(NC(=O)COC(=O)c2ccccc2C(=O)c2ccc(Cl)c([N+](=O)[O-])c2)c1Cl,-,-,98.2,-,-,-
CC(=O)Nc1ccc(S(=O)(=O)n2cnc(C)c2)cc1,98,0,0,0,91,0
SMILES,HUVEC tox TNFa,HUVEC tox IL1B,E-sel TNF inh,IL1B NFkB pot,VCAM1 TNFa inh,NFkB transloc inh
O=C(CN1CCC(O)(c2ccccc2F)CC1)NCCc1c[nH]c2ccccc12,-,0,0,0,-,0
CCNc1nc(NCC)n2c(SCc3ccc(F)cc3)nnc2n1,88,0,0,0,91,0
CCc1nnc(NC2=NCCC2)s1,0,0,-,0,0,0
Cc1csc(-c2cnn(-c3ccccc3)c2NC(=O)c2ccc(C(F)(F)F)cc2)n1,0,0,0,0,0,0
O=C(Nc1ccccc1N1CCOCC1)c1ccc(Cl)nc1,-,-,88,-,-,-
CCOCCc1nnc(NC(=O)COC)s1,0,84.4,0,0,0,0
O=C(Nc1nccs1)c1nc(-c2ccccc2)n(-c2ccccc2)n1,0,0,43,0,0,0
CCOC(=O)N1CCC(NC(=O)c2ccc3c(=O)n4c(nc3c2)CCCC4)CC1,0,0,64,0,0,0
CCOC(=O)c1cc2c(ccn2C)n1CC(=O)N1CCC(Cc2ccccc2)CC1,-,-,96,-,-,-
CCOc1ccc(N2CC(C(=O)OCC(=O)NCc3ccccc3)CC2=O)cc1 (stereo unspecified),0,0,-,0,0,0
